# This is a sample that favours compounds with a hit; in the whole collection about 2.9% have one here.
# 12-LOX inh – Primary qHTS assay for inhibitors of human arachidonate 12S-lipoxygenase (ALOX12): Round 2; purified 12hLO, xylenol orange hydroperoxide absorbance; Polyunsaturated fatty acid lipoxygenase ALOX12 (Homo sapiens), P18054; Potency, µM (doses to about 108 µM), without a hit: at the top dose activity change, negative = inhibition, hits mostly inhibitors; AID 1671190, 2021; 1.1% of 580,000 active; also: potency is read from the fitted curve at half-maximal effect; % is scaled to controls: 0 for no effect and ±100 for the full control effect
#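 Purified human 12hLO at 150 nM in 25 mM Hepes, 0.01% Triton X-100, pH 7.0, preincubated 15 min at room temperature with compound. Reaction started with 40 uM arachidonic acid, 30 min at room temperature. Hydroperoxide measured by Fe-xylenol orange, 573/405 nm absorbance ratio.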
# Pol beta inh – qHTS Assay for Inhibitors of DNA Polymerase Beta. P06746. Pol beta primer extension/strand displacement, fluorescence kinetic. Potency, µM (titrated, usually from 114 µM), without a hit: at the highest dose activity change, negative = inhibition, most hits filed as inhibitors. 1.3% of 340,000 active; also: potency is read from the fitted curve at half-maximal effect; % is scaled to controls: 0 for no effect and ±100 for the full control effect
#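 Preincubation: enzyme (10 nM) with compound, 15 min, RT. Reaction: substrate added to 50 nM final. Reads: 0 and 10 min. Analysis: normalized, Hill fit.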
# Pol iota inh – qHTS for Inhibitors of Polymerase Iota; Pol iota fluorescent replication assay, 10 min; Potency, µM (highest dose often 115 µM), without a hit: top-dose activity, negative = inhibition, hits mostly inhibitors; 1% of 390,000 active; also: potency is read from the fitted curve at half-maximal effect
#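 Pol iota at 10 nM preincubated 15 min with compounds at room temperature; reaction started with fluorescent substrate, 50 nM final. Fluorescence read kinetically at 0 and 10 min; buffer-only wells as negative control.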
# Pol eta inh – qHTS for Inhibitors of Polymerase Eta; 1.2% of 390,000 active; Potency, µM (series often up to 114 µM), inactives show at the highest dose activity change, negative = inhibition, actives largely listed as inhibitors; DNA polymerase eta (Homo sapiens), Q9Y253; recombinant Pol eta, fluorescent DNA replication assay; also: potency is read from the fitted curve at half-maximal effect; % is scaled to controls: 0 for no effect and ±100 for the full control effect
#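 Pol eta (10 nM) was preincubated with compounds for 15 min at room temperature, after which fluorescent replication substrate (50 nM final) was added to start the reaction. Fluorescence was read kinetically at 0 and 10 min.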
# PI5P4K alpha inh – qHTS for Inhibitors of phosphatidylinositol 5-phosphate 4-kinase (PI5P4K); max response, %; Phosphatidylinositol 5-phosphate 4-kinase type-2 alpha (Homo sapiens), P48426; PI5P4Kalpha enzyme, ADP-Glo luminescence, 60 min; hits give low values; 1.2% of 330,000 active; active = max response of -50% or lower; inconclusive = between -30% and -50%; inactive = -30% or higher; also: value at the top dose of about 77 µM; % is scaled to controls: 0 for no effect and ±100 for the full control effect
# Target sequence (P48426 whole entry, looked up): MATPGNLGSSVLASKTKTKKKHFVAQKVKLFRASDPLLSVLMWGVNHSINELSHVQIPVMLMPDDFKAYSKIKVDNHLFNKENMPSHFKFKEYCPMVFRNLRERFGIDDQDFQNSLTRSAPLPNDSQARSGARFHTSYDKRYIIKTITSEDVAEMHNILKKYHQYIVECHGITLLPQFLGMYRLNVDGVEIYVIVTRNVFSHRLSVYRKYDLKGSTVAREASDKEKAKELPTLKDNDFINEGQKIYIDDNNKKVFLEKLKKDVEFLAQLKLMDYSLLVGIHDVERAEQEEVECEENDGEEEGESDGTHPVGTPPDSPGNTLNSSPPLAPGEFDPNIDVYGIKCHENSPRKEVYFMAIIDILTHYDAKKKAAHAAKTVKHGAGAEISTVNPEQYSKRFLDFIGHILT
#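 PI5P4Kalpha ADP-Glo assay; 5 microM ATP final; 60 min RT reaction; HEPES pH 7.4/EGTA/CHAPS, 5% DMSO; controls lacking substrate or enzyme; luminescent end-point.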
# Pol kappa inh – qHTS for Inhibitors of Polymerase Kappa | DNA polymerase kappa (Homo sapiens), Q9UBT6 | purified Pol kappa, fluorescent DNA synthesis assay, 10 min | Potency, µM (series often up to 107 µM), for the others: at the top dose activity, negative = inhibition, usual class: inhibitors | 0.53% of 400,000 active | AID 588579, 2011; also: potency is read from the fitted curve at half-maximal effect; % is scaled to controls: 0 for no effect and ±100 for the full control effect
#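 Fluorescent qHTS in 1536-well format: enzyme (10 nM) and compound sat 15 min at room temperature before 50 nM substrate (final) was added. Signal taken at 0 and 10 min; no-enzyme buffer wells were negative controls.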
# * hit, by the source's call; ? = inconclusive; · = no result shown; ! = not confirmed by another sample; [ ] = remark or other dose. Unless noted, calls follow the shape of the dose curve; as a rule, active = well fitted inhibition curve with a large enough effect; inconclusive = small, poorly fitted or top-dose-only effect, or another doubt; inactive = no such curve, though single readings can be large or run the other way.
SMILES,12-LOX inh,Pol beta inh,Pol iota inh,Pol eta inh,PI5P4K alpha inh,Pol kappa inh
COc1ccc2oc(=O)c(C(=O)Nc3cccc(C(C)=O)c3)cc2c1,0%,6%,-17%,-11%,-3,-13%
CC1(C)C=Cc2c(ccc3c2OC[C@H](c2ccc(O)cc2O)C3)O1,?,·,6%,-13%,23,-4%
CC(C)(C)NC(=O)CSc1nnc(-c2ccccc2)c(-c2ccccc2)n1,·,1%,0%,-11%,6,-2%
CC(C)(C)NC(=O)N1c2ccccc2Sc2ccccc21,4%,56%,-11%,-10%,0,0%
CSc1ccc(C2C(C#N)=C(N)Oc3cc4c(cc32)OCO4)cc1 (centres undefined),?,6%,-21%,-4%,·,89µM*
Cc1ccccc1NC(=O)/C(C#N)=C/c1ccc[nH]1,2%,22%,28%,-5%,0,-3%
CCn1c(C)nc2cc(C(=O)NNS(=O)(=O)c3ccccc3F)ccc21,4.5µM*,-4%,?,-11%,0,-2%
CN1CCN(C(c2ccc(F)cc2)c2ccc3cccnc3c2O)CC1 (centres undefined),·,·,15%,-17%,-7,-4%
COc1cc(OC)c(C2=CCN(C(=O)COc3ccc(F)cc3)CC2)c(OC)c1,34%,·,·,·,·,·
COc1cc(CC2C(=O)Nc3ccccc32)cc(C)c1O (centres undefined),-8%,-2%,-8%,5%,-4,3%
CCOCCCNc1nc2ccccc2nc1NS(=O)(=O)c1ccccc1,-24%,·,·,·,·,·
COc1ccc(Cc2c(O)nc(SC)n(C(C)=O)c2=O)cc1,0%,-3%,-4%,-4%,-75*,-1%
COc1ccc2ccccc2c1C1CC(=O)N2CN(Cc3ccco3)CSC2=C1C#N (centres undefined),?,50µM*,?,89µM*,?,-42%
O=[N+]([O-])c1cccc(C=NNc2ccccc2)c1,45µM*,·,87%,-18%,4,-15%
CCOC(=O)C(C)Sc1nc(-c2ccco2)cc(C(F)(F)F)c1C#N (centres undefined),?,-1%,?,-16%,-56*,-15%
O=C(CCCN1CCN(c2ccccc2)CC1)c1ccc(F)cc1,1%,·,·,-10%,6,·
COc1ccc(N2CCN(CC(O)COc3ccc(C(C)C)c(C)c3)CC2)cc1 (centres undefined),16µM*,-14%,4%,-27%,·,-4%
CN(CC(=O)Nc1cc2[nH]c(=O)[nH]c2cc1Br)Cc1ccccc1N1CCCC1,2%,·,·,·,·,·
O=C(NCC(O)c1ccccc1C(F)(F)F)c1cnccn1 (centres undefined),-19%,·,·,·,·,·
COc1ccc(Cl)c2sc(N(CCN(C)C)C(=O)CCS(=O)(=O)c3ccc(C)cc3)nc12,16µM*,·,76%,-16%,20,-19%
CC1(O)CCCN(Cc2cc3cc4c(cc3nc2-c2ccc(Cl)cc2)OCO4)C1 (centres undefined),19%,·,·,·,·,·
C#CC(C)(CC)NC(=O)c1ccc(OC)c(OC)c1 (centres undefined),-5%,·,·,·,·,·
CN(C)c1ccc(/C=C/c2ccc3ccccc3[n+]2C)cc1,-25%,18µM*,40µM*!,?,?,50µM*
O=C1/C(=C\c2ccco2)SC(=S)N1C1CCCCC1,·,45µM*,·,·,·,·
O=C(Cn1ncc2c3ccccc3n(Cc3ccccc3)c2c1=O)NCc1cccs1,-8%,3%,40%,-9%,·,2%
SMILES,12-LOX inh,Pol beta inh,Pol iota inh,Pol eta inh,PI5P4K alpha inh,Pol kappa inh
Cc1ccc(C2Cn3nnc(-c4noc(-c5cccs5)n4)c3CO2)cc1 (centres undefined),15%,·,·,·,·,·
Cc1ccc2[nH]c(=O)c(CN(Cc3ccc4c(c3)OCO4)Cc3nnnn3Cc3ccco3)cc2c1,?,-4%,-18%,-16%,-14,-7%
Cc1cc(C(=O)COC(=O)c2ccc(O)cc2)c(C)n1CC1CCCO1 (centres undefined),-4%,29%,89µM*,-24%,4,?
CC1CCCC(NC(=O)c2ccc3c(Cl)c4c(nc3c2)CCC4)C1C (centres undefined),-28%,·,·,·,·,·
Cc1ccn2c(=O)nc(SCC(=O)Nc3ccc4c(c3)OCCO4)nc2c1,13%,·,56µM*,?,?,-11%
COc1ccc(N2CC(C(=O)NCCNC(=O)c3cn(C)c4ccccc34)CC2=O)cc1 (centres undefined),11%,·,·,·,·,·
c1ccc(-c2cc(-c3nnc(-c4ccccc4)c(-c4ccccc4)n3)[nH]n2)cc1,12%,·,·,·,·,·
CN(CCC#N)c1ccc(/C=N/NC(N)=S)cc1,18µM*,·,·,·,·,·
CSC(C)C(=O)Nc1ccccc1I (centres undefined),-1%,·,·,·,·,·
CC1CCCC(C)N1C(=O)COC(=O)c1ccc([N+](=O)[O-])o1 (centres undefined),?,·,50µM*,50µM*,1,-13%
O=C(CSc1ncnc2nc[nH]c12)NCCc1c[nH]c2ccc(F)cc12,-6%,·,·,·,·,·
CC(=O)N(/N=C1\Sc2ccccc2C1=O)c1cccc(C)c1,-17%,-2%,?,20µM*,1,1%
O=S(=O)(c1ccc2ccccc2c1)N(Cc1ccco1)Cc1cccs1,50µM*,·,·,·,·,·
CCOc1ccc(C(=O)Nc2ccc(O)c(-c3nc4ccccc4o3)c2)cc1Cl,0%,·,·,·,·,·
CCCCN(Cc1ccccc1)c1ccc(C(=O)O)cc1NS(=O)(=O)c1ccc(CC(C)C)cc1,14µM*,·,·,·,·,·
N#CCCSCc1ccc2oc(C(=O)O)cc2c1,-6%,-1%,4%,-1%,·,-5%
CCOc1ccccc1N(CC(=O)NCCSCc1ccco1)S(=O)(=O)c1ccccc1,284%,28µM*,?,?,-6,?
N#Cc1nc(COc2ccc(Br)cc2)oc1N1CCCCC1,-59%,·,·,·,·,·
Cc1cc(Br)ccc1OCCNCc1ccccc1,6.3µM*,12%,-2%,-3%,16,-5%
CCC(=O)Nc1ccc2oc(-c3ccc(OC)c(Cl)c3)nc2c1,-22%,·,·,·,·,·
Cc1oc(-c2cccs2)nc1CC(=O)NCc1ccc(CN2CCCCC2)cc1,42%,·,·,·,·,·
Nc1nccnc1C(=O)OCC(=O)Nc1ccc2[nH]c(=O)[nH]c2c1,?,·,20µM*,22µM*,-10,?
CC(C)C(=O)NC(c1cccs1)c1cc([N+](=O)[O-])c2cccnc2c1O (centres undefined),·,-1%,33%,?,-84*,-9%
CCCCCCCCS(=O)(=O)CCO,18%,·,·,·,·,·
O=C1CSC(=S)N1N1C(=O)c2cccc([N+](=O)[O-])c2C1=O,·,3.2µM*,·,·,·,·
Cc1ccc(-c2cc(C(=O)N(C)CC(=O)NC3CC3)c3ccccc3n2)cc1,-11%,·,·,·,·,·

# Source: PubChem
